The values below come from PubChem BioAssay (Tox21).

Where “and” joins values, the source holds several entries; their conditions need not be identical. Equal values may be shown once. Results filed as inconclusive are left out. The source holds several records for some structures; these can differ, active in one and inactive in another. Calls of active or inactive are those of the source. Unless noted, calls come from the whole dose curve; as a rule, active = well fitted curve in the direction sought with a large enough effect in the repeat runs; inconclusive = weak or mixed curves; inactive = no such curve, though single readings can be large; an effect the other way counts as inactive or inconclusive.

Experiment [1] in a line: qHTS assay to identify small molecule antagonists of the vitamin D receptor (VDR) signaling pathway - cell viability counter screen (AID 743225). Note: % is set by controls: 0 for no effect and ±100 for the full control effect; nearly all actives have a fitted effect of over 50% in size. The method, boiled down: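 HEK293T VDR-bla; cpd + 1a,25-(OH)2D3 3 nM final, 16 h 37C/5% CO2; B/G FRET substrate 2 h RT; then CellTiter-Glo 30 min RT, luminescence.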
(In general: qHTS replaces the single test concentration by a dilution series.)

A short description of experiment [2]: qHTS assay to identify small molecule agonists of the endoplasmic reticulum stress response signaling pathway - cell viability counter screen (AID 1159517; calls by dose curve; note: % is set by controls: 0 for no effect and ±100 for the full control effect; nearly all actives have a fitted effect of over 50% in size). The method, boiled down: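 ESRE-bla HeLa cells (1,500/well) were plated overnight at 37 C and exposed to compounds for 5 hr. After the 2 hr beta-lactamase substrate read, CellTiter-Glo went into the same wells, and luminescence was read after 30 min at room temperature.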

Experiment [3] can be described thus: qHTS assay to identify small molecule antagonists of the retinoid-related orphan receptor gamma (ROR-gamma) signaling pathway - cell viability counter screen (AID 1159520). Note: nearly all actives have a fitted effect of over 50% in size. Note: potency is the fitted concentration of half-maximal effect. In a few lines: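 Cytotoxicity was read from cellular ATP (CellTiter-Glo luminescence) after 16 hr at 37 C with 1 uM doxycycline induction. The inducer was added 2 hr after compound transfer to Tet-on ROR gamma CHO cells.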

The target of experiment [4] is Nuclear receptor ROR-gamma (Homo sapiens) (UniProt P51449). The experiment in a line: qHTS assay to identify small molecule antagonists of the retinoid-related orphan receptor gamma (ROR-gamma) signaling pathway (AID 1159521; note: nearly all actives have a fitted effect of over 50% in size; note: potency is the fitted concentration of half-maximal effect). In a few lines: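 Cells were plated, rested 4 h at 37 C, exposed to compounds for 2 h, then given 1 uM final doxycycline hyclate to induce RORγ expression. After 16 h, ONE-Glo luminescence from the ROR response element reporter was measured.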

The nature of experiment [5]: qHTS assay to identify small molecule agonists of the AP-1 signaling pathway - cell viability counter screen (AID 1159525; calls by dose curve; note: nearly all actives have a fitted effect of over 55% in size). The method, boiled down:
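Intracellular ATP by Cell Titer Glo luminescence (30 min, RT) in the same ME-180 AP-1-bla wells after the 5 h compound exposure at 37 °C. Normalised to tetra n-octyl ammonium bromide and DMSO controls.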

A short description of experiment [6]: qHTS assay to identify small molecule agonists of the AP-1 signaling pathway (AID 1159526; calls by dose curve; note: potency is the fitted concentration of half-maximal effect).
A short description of experiment [7]: qHTS assay to identify small molecule antagonists of the retinoid acid receptor (RAR) signaling pathway - cell viability counter screen (AID 1159551). Note: % is set by controls: 0 for no effect and ±100 for the full control effect; nearly all actives have a fitted effect of over 35% in size. The method, boiled down:
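Cytotoxicity counter screen: ATP content quantified by CellTiter-Glo luminescence in C3RL4 cells treated 6 hr at 37 C with compound and retinol (1 uM final). Cells plated at 1,000/well and cultured overnight before dosing.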

A short description of experiment [8]: qHTS assay to identify small molecule antagonists of the retinoic acid receptor (RAR) signaling pathway (AID 1159552). The method, boiled down: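 Retinol at 1 uM final stimulated RARE-luciferase expression in C3RL4 cells exposed to test compounds for 6 hr at 37 C. Reduced luminescence, read 30 min after detection reagent, indicated pathway antagonism.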
Experiment [9] can be described thus: qHTS assay to identify small molecule agonists of the retinoic acid receptor (RAR) signaling pathway (AID 1159553). Note: % is set by controls: 0 for no effect and ±100 for the full control effect. The settings on record: C3RL4 RARE luciferase reporter, agonist, 6 h; activation: at 73.3 µM (top of the series) unless noted. In a few lines: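 Luminescence was measured 30 min after luciferase reagent addition at room temperature. Before that, C3RL4 reporter cells (1,000 per well, plated overnight) were treated with compound for 6 hr at 37 C and 5% CO2.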

Experiment [10] is described as follows: qHTS assay to identify small molecule antagonists of the estrogen related receptor (ERR) signaling pathway from Tox21 library - cell viability counter screen (AID 1224834). Note: % is set by controls: 0 for no effect and ±100 for the full control effect; nearly all actives have a fitted effect of over 30% in size. In a few lines: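 CellTiter-Fluor fluorescence, read after 30 min at 37 C, measures viability of ERR cells. Cells plated at 2,000/well and incubated 6 h before pin-tool compound addition, then exposed 17.5 hours at 37 C.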

Experiment [11] in a line: qHTS assay to identify small molecule agonists of the endoplasmic reticulum stress response signaling pathway (AID 1159516; active = well fitted activation curve with a large enough effect in the signal ratio in the repeat runs, not every such curve was filed as active; the % refers to the signal ratio; note: % is set by controls: 0 for no effect and ±100 for the full control effect). In a few lines:
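Ratiometric FRET readout (405 nm excitation; 460 and 530 nm emission) of a beta-lactamase gene driven by the ER stress response element, after 2 hr substrate loading. HeLa ESRE-bla cells were seeded overnight and treated with compounds for only 5 hr at 37 C.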

Experiment [12] deals with Retinoic acid receptor RXR-alpha (Homo sapiens) (UniProt P19793). The experiment can be described thus: qHTS assay to identify small molecule agonists of the RXR signaling pathway (AID 1159527; calls by dose curve; note: nearly all actives have a fitted effect of over 35% in size; note: potency is the fitted concentration of half-maximal effect). In a few lines: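 Cells plated at 2,000/well, rested 5 hr at 37 C, pin-dosed with DMSO compound solutions, incubated 16 hr, then loaded with B/G FRET substrate for 2 hr at RT before dual-emission fluorescence reading.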
Chain of Retinoic acid receptor RXR-alpha (Homo sapiens) (P19793 whole entry, looked up): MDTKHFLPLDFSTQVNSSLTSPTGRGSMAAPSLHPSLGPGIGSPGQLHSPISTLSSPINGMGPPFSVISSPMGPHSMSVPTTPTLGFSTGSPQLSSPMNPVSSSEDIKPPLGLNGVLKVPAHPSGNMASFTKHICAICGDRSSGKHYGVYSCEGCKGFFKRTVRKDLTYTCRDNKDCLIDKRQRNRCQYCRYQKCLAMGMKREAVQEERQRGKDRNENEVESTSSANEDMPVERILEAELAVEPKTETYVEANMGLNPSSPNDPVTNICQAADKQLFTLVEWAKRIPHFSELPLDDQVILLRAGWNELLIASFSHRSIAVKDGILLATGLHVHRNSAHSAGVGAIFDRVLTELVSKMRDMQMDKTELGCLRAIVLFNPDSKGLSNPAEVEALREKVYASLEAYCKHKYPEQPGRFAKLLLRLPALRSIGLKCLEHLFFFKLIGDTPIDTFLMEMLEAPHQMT

A short description of experiment [13]: qHTS assay to identify small molecule agonists of the RXR signaling pathway - cell viability counter screen (AID 1159529). In a few lines: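 Steps: seed RXR-alpha-UAS-bla HEK 293T cells in assay medium containing 2% charcoal-stripped FBS; incubate 5 hr; add compounds in DMSO; incubate 16 hr at 37 C; after the bla read, add CellTiter-Glo and read luminescence at 30 min.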

The nature of experiment [14]: qHTS assay to identify small molecule antagonists of the estrogen related receptor (ERR) signaling pathway - cell viability counter screen (AID 1224818).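 Note: viability measured after 17.5 h of compound exposure; % is set by controls: 0 for no effect and ±100 for the full control effect.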 In a few lines:
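Cytotoxicity counter screen: fluorescence from CellTiter-Fluor, added after 17.5 h compound exposure at 37 C and read 30 min later. ERR cell line seeded at 2,000 cells/well, preincubated 6 h before dosing.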

Experiment [15] in a line: qHTS assay to identify small molecule antagonists of the estrogen related receptor signaling pathway with the pleiotropic PPARgamma coactivator (PGC) cell viability counter screen (AID 1224822; note: % is set by controls: 0 for no effect and ±100 for the full control effect). In a few lines: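 Viability counter-screen read by fluorescence intensity after 30 min with CellTiter-Fluor at 37 C; PGC/ERR reporter cells were exposed to compounds for 17.5 h at 37 C following a 6 h preincubation.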

`O=[Se](O)O`: the Potency entry in experiment [1], in experiment [2], in experiment [5], in experiment [7], in [8] and in experiment [9] was “inactive” each time. Besides, the Potency in experiment [3] is 54.5 µM (active); in experiment [4], 1.65 µM (active); in [6], “inactive and 5.28 µM (active)”. The activity, negative = cytotoxicity in experiment [3] was -10.3% [at 19 µM] (inactive). The viability change, negative = cytotoxic in experiment [10] is -9.9% [at 19 µM] (inactive).
For `CCC(=O)O[C@H]1[C@H](O[C@@H]2[C@@H](C)[C@H](O[C@H]3C[C@@](C)(OC)[C@@H](O)[C@H](C)O3)[C@@H](C)C(=O)O[C@H](CC)[C@@](C)(O)[C@H](O)[C@@H](C)C(=O)[C@H](C)C[C@@]2(C)O)O[C@H](C)C[C@@H]1N(C)C`, the Potency entry in experiment [11], in experiment [2], in experiment [3], in [5], in [6] and in [12] was “inactive” each time. The Potency entry in experiment [10] is “inactive”.
`CN1CCOCC1`: the Potency entry in experiment [1], in experiment [11], in experiment [2], in [3], in experiment [5] and in experiment [6] was “inactive” throughout. Moreover, the Potency result in experiment [12], in [8], in experiment [9] and in experiment [10] was “inactive” throughout.
For `NCCOCCO`, the Potency entry in experiment [11], in experiment [2], in experiment [3], in experiment [4], in experiment [5] and in experiment [6] was “inactive” in each case. Further, the Potency entry in experiment [12], in experiment [13] and in experiment [10] was “inactive” throughout.
Take `CCCOCCO`: the Potency entry in [11], in [2], in experiment [3], in [5], in experiment [6] and in [12] was “inactive” each time. In addition, the Potency result in experiment [8], in [9] and in experiment [10] was “inactive” throughout.
Turning to `CCCCCC1C(=O)CCC1CC(=O)OC` (centres undefined), the Potency entry in [11], in experiment [2], in [3], in experiment [5], in experiment [6] and in experiment [12] was “inactive” in each case. The Potency entry in experiment [13], in [7], in experiment [8], in [9] and in [10] was “inactive” in each case.
Turning to `C[N+](C)(C)CCO`, the Potency result in experiment [1], in experiment [2], in experiment [3], in [5], in experiment [6] and in experiment [12] was “inactive” throughout. In addition, the Potency entry in [13], in [7] and in [10] was “inactive” each time. The result in experiment [14] and in experiment [15] was inactive.
Consider `Cc1ccc(S(=O)(=O)O)cc1C`, for which the Potency result in [1], in experiment [2], in experiment [3], in [5], in experiment [6] and in experiment [13] was “inactive” each time. For the same compound, the Potency result in experiment [7], in experiment [8], in [9] and in experiment [10] was “inactive” each time. In addition, in experiment [12], the Potency entry was “inactive and 9.77 µM (active)”.
